Experimental data: PubChem BioAssay (NCATS)
Inconclusive results are not listed. Calls of active or inactive are those of the source. Calls come from the whole dose curve; as a rule, active = well fitted curve in the direction sought with a large enough effect; inconclusive = small, poorly fitted or top-dose-only effect, or another doubt; inactive = no such curve, though single readings can be large; an effect the other way counts as inactive or inconclusive.

What was measured:
[1] = biological target: Glutathione peroxidase 1 (Homo sapiens) (UniProt P07203); experiment: Primary qHTS Assay for Inhibitors of Recombinant Selenoprotein Glutathione Peroxidase 1 (GPX1) (AID 1845191); note: nearly all actives have a fitted effect of over 65% in size; for activity, negative = inhibition: % is set by controls: 0 for no effect and ±100 for the full control effect
Chain of Glutathione peroxidase 1 (Homo sapiens) (P07203 whole entry, looked up): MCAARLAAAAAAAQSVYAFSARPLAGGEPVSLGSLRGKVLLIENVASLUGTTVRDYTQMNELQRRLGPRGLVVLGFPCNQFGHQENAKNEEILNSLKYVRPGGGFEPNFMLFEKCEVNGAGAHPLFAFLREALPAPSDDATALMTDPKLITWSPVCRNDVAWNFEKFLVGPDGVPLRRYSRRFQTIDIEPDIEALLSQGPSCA
Method in brief: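 Recombinant GPX1 (10 nM final) was preincubated with compound for 30 min at room temperature, then reacted with 1 mM GSH, 0.5 mM CHP, 0.5 mM NADPH and 100 nM glutathione reductase; NADPH fluorescence (340/450 nm) was read at 0 and 15 min.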

[2] = biological target: Phospholipid hydroperoxide glutathione peroxidase GPX4 (Homo sapiens) (UniProt P36969); experiment: Primary qHTS Assay for Inhibitors of Recombinant Selenoprotein Glutathione Peroxidase 4 (GPX4) (AID 1845192); note: series mostly up to about 50 µM; % is set by controls: 0 for no effect and ±100 for the full control effect; nearly all actives have a fitted effect of over 65% in size
Chain of Phospholipid hydroperoxide glutathione peroxidase GPX4 (Homo sapiens) (P36969 whole entry, looked up): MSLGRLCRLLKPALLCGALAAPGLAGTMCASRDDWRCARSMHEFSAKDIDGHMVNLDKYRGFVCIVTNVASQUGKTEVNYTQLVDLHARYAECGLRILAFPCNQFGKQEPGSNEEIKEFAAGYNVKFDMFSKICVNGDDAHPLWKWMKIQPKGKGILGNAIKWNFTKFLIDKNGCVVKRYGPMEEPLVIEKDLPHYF
Method in brief: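 GR-coupled readout: 100 nM GR, 1 mM GSH, 0.5 mM NADPH; NADPH fluorescence (ex 340/em 450 nm) read at t=0 and after 15 min RT. GPX4 200 nM, preincubated 30 min with compound; substrate 0.5 mM CHP.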

[3] = biological target: Luciferin 4-monooxygenase (Photinus pyralis) (UniProt P08659); experiment: Primary firefly luciferase (FLuc) qHTS assay for identification of artifact compounds. (AID 1845220); note: nearly all actives have a fitted effect of over 60% in size;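 for activity change, negative = inhibition: series mostly up to about 54 µM; plate controls were DMSO vehicle for no effect and no enzyme for full effect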
Method in brief: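 In this counter-screen for luciferase artifacts, test compounds met substrate (10 uM each luciferin and ATP) before 10 nM enzyme started the reaction. Light output was measured 5 min later.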

[4] = tested on: Nanoluciferase (engineered Oplophorus gracilirostris luciferase); experiment: Primary Nanoluciferase (NLuc) qHTS assay for identification of artifact compounds. (AID 1845222);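 note: NLuc secreted into diluted conditioned medium of S16 cells; series mostly up to about 54 µM; 0% = DMSO and -100% = no enzyme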
Method in brief: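 Using secreted nanoluciferase in S16 culture medium (0.22 um filtered, 1:55 dilution), compounds were preincubated 15 min at RT. Signal was generated with Nano-Glo reagent (1:100) over 5 min.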

[5] = Primary redox qHTS assay for identification of artifact compounds. (AID 1845223);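 note: 0% = DMSO and 100% = reference compound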
Method in brief: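 Amplex Red (25 uM) and HRP (250 mU/mL) in HBSS, with compounds for 15 min, then 250 uM DTT for 30 min, room temperature, dark. Fluorescence 525/598 nm read; normalized to DMSO and 10 uM DA3003; Hill fit.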

C/C=C/C=C/C(O)=C1/C(=O)[C@]2(C)C3/C(=C(O)/C=C/C=C/C)C(=O)C4(C)C1[C@]1(C)O[C@@]4(O)[C@@]3(C)O[C@@]12O
inactive: Potency [1] | Potency [2] | Potency [3] | Potency [4] | Potency [5]

CC1=CC(=O)C(=C(C)C)CC2C(C)(O)CCC12O (stereo not given)
inactive: Potency [1] | Potency [2] | Potency [3] | Potency [4] | Potency [5]

O=C(O)c1cc(O[C@@H]2O[C@H](CO)[C@@H](O)[C@H](O)[C@H]2O)ccc1O
inactive: Potency [1] | Potency [2] | Potency [3] | Potency [4] | Potency [5]

COC(=O)c1[nH]c(=O)c2ccccc2c1-c1ccc[nH]1
inactive: Potency [1] | Potency [2] | Potency [3] | Potency [4] | Potency [5]

COc1cc(C(CO)C(OC2OC(CO)C(O)C(O)C2O)c2ccc(O)c(OC)c2)ccc1O (stereo not given)
inactive: Potency [1] | Potency [2] | Potency [3] | Potency [4] | Potency [5]

NC(N)=NCCC[C@H](NC(=O)c1sccc1NS(=O)(=O)c1cccc2nsnc12)C(=O)O
inactive: Potency [1] | Potency [2] | Potency [3] | Potency [4] | Potency [5]

C[C@@H]1C(=O)O[C@H]2[C@H]1CC[C@@]1(C)C(=O)C=C[C@@](C)(O)[C@H]21
inactive: Potency [1] | Potency [2] | Potency [3] | Potency [4] | Potency [5]

COc1ccc(C(=O)CC(=O)O)c2c1C=CC(C)(C)O2
inactive: Potency [1] | Potency [2] | Potency [3] | Potency [4] | Potency [5]

CC1=COC(OC2OC(CO)C(O)C(O)C2O)C2C(CO)CC(OC(=O)/C=C/c3ccc(O)cc3)C12 (stereo not given)
inactive: Potency [1] | Potency [2] | Potency [3] | Potency [4] | Potency [5]

CC(O)/C=C/C1(O)C(C)C(O)C(O[C@@H]2O[C@H](CO)[C@@H](O)[C@H](O)[C@H]2O)CC1(C)C (stereo not given in full)
inactive: Potency [1] | Potency [2] | Potency [3] | Potency [4] | Potency [5]

C=C1C[C@@]2(O)O[C@@]3(C[C@H]2C(C)C)[C@@H](C)CC[C@@H]13
inactive: Potency [1] | Potency [2] | Potency [3] | Potency [4] | Potency [5]

COc1cc(/C=C/C(=O)O[C@H]2[C@@H]3C=CO[C@@H](O[C@@H]4O[C@H](CO)[C@@H](O)[C@H](O)[C@H]4O)[C@@H]3[C@@]3(CO)O[C@@H]23)ccc1O
inactive: Potency [1] | Potency [2] | Potency [3] | Potency [4] | Potency [5]

C[C@@]12CC3(S(=O)(=O)O)OC(O1)[C@]1(COC(=O)c4ccccc4)[C@H]3C[C@]21O[C@@H]1O[C@H](CO)[C@@H](O)[C@H](O)[C@H]1O
inactive: Potency [1] | Potency [2] | Potency [3] | Potency [4] | Potency [5]

CC1CC(=O)C2C(O)(C1)CC(O)C13OC1c1c(O)cccc1C(=O)C23O (stereo not given)
inactive: Potency [1] | Potency [2] | Potency [3] | Potency [4] | Potency [5]

C=C1CCC2(OC1)OC1CC3C4CC=C5CC(O)CC(O[C@@H]6OC[C@H](OC(=O)C(O)C(C)CC)[C@H](O)[C@H]6O[C@@H]6O[C@@H](C)[C@H](O)[C@@H](O)[C@H]6O)C5(C)C4CCC3(C)C1C2C (stereo not given in full)
inactive: Potency [1] | Potency [2] | activity change, negative = inhibition [3] 0.354% [at 11.6 µM] | activity, negative = inhibition [4] 4.49% [at 11.6 µM] | redox activity (% of DA3003) [5] -3.18% [at 11.5 µM]

O=C(c1ccc(Cl)c([N+](=O)[O-])c1)N1CCN(c2ccccc2F)CC1
inactive: Potency [1] | Potency [2] | Potency [3] | Potency [4] | Potency [5]

Oc1ccc(CC2NCCc3cc(O)c(O)cc32)cc1 (stereo not given)
inactive: Potency [1] | Potency [2] | Potency [3] | Potency [4] | Potency [5]
